Active and inactive are the calls of the source. How the source made its calls: active means hit-call score of the fitted dose curve at least 0.9, where 1 is the maximum; inactive means score below 0.9.
What was measured:
[1] = biological target: Paired box protein Pax-6 (Homo sapiens) (UniProt P26367); test: ATG_Pax6_CIS: Attagene CIS-FACTORIAL HepG2 Assay for human Paired Box 6 (PAX6) (AID 2282956); details: HepG2 CIS-FACTORIAL PAX6 reporter transcription, RNA readout; actives raise or lower the signal
Procedure, shortened: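 HepG2 cells transiently transfected with multiplexed cis-promoter reporter units (endogenous TF activity) were dosed for 24 h. Reporter mRNA was quantified by RT-PCR, 6-FAM labeling, HpaI digestion and capillary electrophoresis; bidirectional fitting versus DMSO baseline.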

[2] = ATG_PXRE_CIS: Attagene CIS-FACTORIAL HepG2 Assay for human Pregnane X Receptor Element (PXRE) (AID 2282957); details: HepG2 Attagene CIS-FACTORIAL PXRE reporter, mRNA; actives raise or lower the signal
Procedure, shortened: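 Transiently transfected HepG2 cells were dosed and incubated for 24 h. RNA was then isolated, DNase-treated, reverse-transcribed and reporter sequences amplified. Labeled, HpaI-digested fragments were quantified by capillary electrophoresis against DMSO.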

[3] = ATG_PPRE_CIS: Attagene CIS-FACTORIAL HepG2 Assay for human Peroxisome Proliferator-activated Response Element (PPRE) (AID 2282958); details: HepG2 PPRE cis-element reporter, Attagene transcription factor profiling; actives raise or lower the signal
Procedure, shortened: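 Transcript-level reporter induction in transfected HepG2 cells after 24 h chemical exposure, quantified by fluorescence from RT-PCR products separated by capillary electrophoresis.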

[4] = ATG_RORE_CIS: Attagene CIS-FACTORIAL HepG2 Assay for human RAR-related Orphan Receptor Element (RORE) (AID 2282959); details: HepG2 Attagene cis-factorial RORE reporter, mRNA; actives raise or lower the signal
Procedure, shortened: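 Multiplexed reporter assay measuring mRNA induction from a cis promoter element in transiently transfected HepG2 cells after 24 h treatment. Detection via RT-PCR and capillary electrophoresis fluorescence; DMSO serves as baseline.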

[5] = ATG_Sox_CIS: Attagene CIS-FACTORIAL HepG2 Assay for human SRY-box transcription factor (SOX) (AID 2282960); details: HepG2 Attagene cis-factorial SOX reporter, mRNA; actives raise or lower the signal
Procedure, shortened: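 Cells were transfected with reporter constructs under cis-regulatory promoters, then exposed to chemicals for 24 h. Reporter transcripts were quantified by fluorescence after RT-PCR and capillary electrophoresis; activity was fitted in both directions against DMSO.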

[6] = biological target: Transcription factor Sp1 (Homo sapiens) (UniProt P08047); test: ATG_Sp1_CIS: Attagene CIS-FACTORIAL HepG2 Assay for human Specificity Protein 1 (Sp1) (AID 2282961); details: HepG2 Sp1 cis-reporter transcription, actives raise or lower the signal
Procedure, shortened: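 Measures mRNA induction of an Sp1-linked reporter in HepG2 cells 24 h post-dosing. Multiplexed reporters read by RT-PCR and capillary electrophoresis; DMSO serves as negative control and baseline.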

[7] = ATG_SREBP_CIS: Attagene CIS-FACTORIAL HepG2 Assay for human Sterol Regulatory Element Binding (SREBP) (AID 2282962); details: HepG2 Attagene cis-factorial SREBP reporter, mRNA; actives raise or lower the signal
Procedure, shortened: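 HepG2 cells transiently transfected with multiplexed cis-element reporter units report endogenous transcription factor activity. After 24 h of chemical exposure, reporter mRNA was quantified by RT-PCR, 6-FAM labelling, HpaI digestion and capillary electrophoresis; bidirectional fits used DMSO as baseline.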

[8] = biological target: Signal transducer and activator of transcription 3 (Homo sapiens) (UniProt P40763); test: ATG_STAT3_CIS: Attagene CIS-FACTORIAL HepG2 Assay for human Signal Transducer and Activator of Transcription 3 (STAT3) (AID 2282963); details: HepG2, Attagene cis-factorial STAT3 reporter transcription; actives raise or lower the signal
Procedure, shortened: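 Endogenous STAT3-responsive cis-element activity was read in transiently transfected HepG2 cells after 24 h treatment. Reporter transcripts were quantified via RT-PCR and capillary electrophoresis, with DMSO as negative control and bidirectional curve fitting.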

[9] = ATG_TA_CIS: Attagene CIS-FACTORIAL HepG2 Assay for human TA Basal Promoter (AID 2282964); details: HepG2 Attagene CIS-factorial TA basal promoter reporter; actives raise or lower the signal
Procedure, shortened: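 Transient MRTU transfection of HepG2 preceded 24 h compound exposure. Reporter mRNA levels were then read by RT-PCR with capillary electrophoresis, and this background-control endpoint was fitted bidirectionally to DMSO.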

[10] = ATG_TCF_b_cat_CIS: Attagene CIS-FACTORIAL HepG2 Assay for human T-Cell-Factor with beta-catenin (TCF/b-cat) (AID 2282965); details: HepG2 TCF/beta-catenin cis-reporter transcription, actives raise or lower the signal
Procedure, shortened: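 Endogenous TCF/LEF activity read as reporter transcript level via RT-PCR and capillary electrophoresis fluorescence in transfected HepG2, 24 h exposure; gain or loss of signal fitted against DMSO controls.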

Sequence of Signal transducer and activator of transcription 3 (Homo sapiens) (P40763 whole entry, looked up): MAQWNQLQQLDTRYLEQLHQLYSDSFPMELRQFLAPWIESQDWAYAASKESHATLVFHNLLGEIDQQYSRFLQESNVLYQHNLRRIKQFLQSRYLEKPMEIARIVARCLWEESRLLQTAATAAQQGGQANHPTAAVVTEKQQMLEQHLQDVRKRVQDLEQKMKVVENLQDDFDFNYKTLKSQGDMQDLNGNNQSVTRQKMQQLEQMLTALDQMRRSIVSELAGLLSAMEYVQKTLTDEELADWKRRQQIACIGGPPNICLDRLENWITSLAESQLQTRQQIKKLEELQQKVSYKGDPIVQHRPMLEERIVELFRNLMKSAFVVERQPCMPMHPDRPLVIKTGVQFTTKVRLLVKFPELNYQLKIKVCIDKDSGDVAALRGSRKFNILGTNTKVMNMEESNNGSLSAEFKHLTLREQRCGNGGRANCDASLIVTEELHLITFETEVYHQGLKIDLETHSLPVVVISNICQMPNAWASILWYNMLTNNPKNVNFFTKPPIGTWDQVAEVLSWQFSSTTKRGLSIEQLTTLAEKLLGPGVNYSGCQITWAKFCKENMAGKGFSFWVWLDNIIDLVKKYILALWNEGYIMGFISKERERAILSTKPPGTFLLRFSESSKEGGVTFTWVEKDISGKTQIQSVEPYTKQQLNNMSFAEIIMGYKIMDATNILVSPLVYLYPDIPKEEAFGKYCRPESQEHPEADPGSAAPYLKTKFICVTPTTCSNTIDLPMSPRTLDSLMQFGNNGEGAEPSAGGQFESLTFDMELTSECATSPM
Sequence of Transcription factor Sp1 (Homo sapiens) (P08047 whole entry, looked up): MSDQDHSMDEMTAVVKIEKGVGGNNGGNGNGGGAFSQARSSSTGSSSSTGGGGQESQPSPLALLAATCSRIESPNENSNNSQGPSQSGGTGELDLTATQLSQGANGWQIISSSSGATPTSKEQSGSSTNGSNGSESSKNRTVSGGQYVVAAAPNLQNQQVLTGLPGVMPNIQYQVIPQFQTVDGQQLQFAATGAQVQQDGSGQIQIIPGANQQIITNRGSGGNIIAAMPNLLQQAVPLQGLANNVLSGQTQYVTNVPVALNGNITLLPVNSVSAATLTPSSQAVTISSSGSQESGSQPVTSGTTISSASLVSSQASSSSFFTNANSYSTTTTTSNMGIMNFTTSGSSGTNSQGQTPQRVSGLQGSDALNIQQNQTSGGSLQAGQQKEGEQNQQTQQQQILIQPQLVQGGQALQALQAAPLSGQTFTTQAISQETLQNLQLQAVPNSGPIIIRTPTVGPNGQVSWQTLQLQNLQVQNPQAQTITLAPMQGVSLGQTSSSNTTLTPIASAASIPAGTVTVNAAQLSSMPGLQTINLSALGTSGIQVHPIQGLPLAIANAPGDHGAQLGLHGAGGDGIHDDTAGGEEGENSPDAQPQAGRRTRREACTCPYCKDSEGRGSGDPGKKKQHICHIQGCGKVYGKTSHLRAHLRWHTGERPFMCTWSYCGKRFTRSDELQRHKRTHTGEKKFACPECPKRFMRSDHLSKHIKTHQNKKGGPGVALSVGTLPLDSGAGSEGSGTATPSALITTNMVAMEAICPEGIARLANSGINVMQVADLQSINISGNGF
Sequence of Paired box protein Pax-6 (Homo sapiens) (P26367 whole entry, looked up): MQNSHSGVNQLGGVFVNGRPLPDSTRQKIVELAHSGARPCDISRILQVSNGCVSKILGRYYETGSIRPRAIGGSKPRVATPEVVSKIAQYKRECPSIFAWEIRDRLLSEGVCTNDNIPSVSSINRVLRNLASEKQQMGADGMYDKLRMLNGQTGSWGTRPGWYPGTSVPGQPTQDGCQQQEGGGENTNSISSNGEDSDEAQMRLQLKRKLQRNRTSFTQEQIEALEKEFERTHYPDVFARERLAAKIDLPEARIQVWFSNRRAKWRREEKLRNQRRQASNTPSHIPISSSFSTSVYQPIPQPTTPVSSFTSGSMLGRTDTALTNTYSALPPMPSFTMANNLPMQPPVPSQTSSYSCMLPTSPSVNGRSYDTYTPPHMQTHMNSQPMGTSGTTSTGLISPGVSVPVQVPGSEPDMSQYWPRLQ

Structure (SMILES)	outcome [1]	outcome [2]	outcome [3]	outcome [4]	outcome [5]	outcome [6]	AC50 [7]	outcome [8]	outcome [9]	outcome [10]	outcome [7]	AC50 [1]	AC50 [3]	AC50 [6]	AC50 [10]	AC50 [2]
C[Si](C)(CCCN)O[Si](C)(C)CCCN	inactive	inactive	inactive	inactive	inactive	inactive	54.5 µM (active)	inactive	inactive	inactive	–	–	–	–	–	–
CCOC(=O)CC	inactive	inactive	inactive	inactive	inactive	inactive	–	inactive	inactive	inactive	inactive	–	–	–	–	–
CCOC(=O)c1ccccc1C(=C1C=C(Br)C(=O)C(Br)=C1)c1cc(Br)c(O)c(Br)c1	–	inactive	–	inactive	inactive	–	–	inactive	inactive	–	inactive	39.3 µM (active)	19.8 µM (active)	20.7 µM (active)	24.8 µM (active)	–
CC(C)(C)c1ccc(N)cc1	inactive	–	inactive	inactive	inactive	inactive	–	inactive	inactive	inactive	inactive	–	–	–	–	24.2 µM (active)
O=C(OCC1CCC2OC2C1)C1CCC2OC2C1 (stereo not drawn)	inactive	inactive	inactive	inactive	inactive	inactive	–	inactive	inactive	inactive	inactive	–	–	–	–	–
CC(C)c1ccc2c(C(C)C)cc(C(C)C)c(S(=O)(=O)O)c2c1	inactive	–	inactive	inactive	inactive	inactive	22.4 µM (active)	–	inactive	inactive	–	–	–	–	–	1.56 µM (active)
CCN(CCC#N)c1ccc(N=Nc2c(Cl)cc([N+](=O)[O-])cc2Cl)cc1	inactive	–	inactive	inactive	inactive	inactive	–	–	inactive	inactive	inactive	–	–	–	–	1.67 µM (active)
CC(C)c1ccc(C=O)cc1	inactive	inactive	inactive	inactive	inactive	inactive	–	–	inactive	inactive	inactive	–	–	–	–	–
C=CC(C)(CCC=C(C)C)OC(=O)C(C)C (stereo not drawn)	inactive	–	inactive	inactive	inactive	inactive	–	inactive	inactive	inactive	inactive	–	–	–	–	8.57 µM (active)
C1=CCCC1	inactive	inactive	inactive	inactive	inactive	inactive	–	–	inactive	inactive	inactive	–	–	–	–	–
Cc1cc(C)c(C)c(C)c1	inactive	inactive	inactive	inactive	inactive	inactive	–	–	inactive	inactive	inactive	–	–	–	–	–
CCCCCCOC(=O)C(C)CC (stereo not drawn)	inactive	inactive	inactive	inactive	inactive	inactive	–	–	inactive	inactive	inactive	–	–	–	–	–
O=c1[nH]c(=O)c2[nH]c(=O)[nH]c2[nH]1	inactive	inactive	inactive	inactive	inactive	inactive	–	inactive	inactive	inactive	inactive	–	–	–	–	–
CCCCCCCCCCCCCCCC[n+]1ccccc1	inactive	inactive	–	inactive	inactive	inactive	–	inactive	inactive	inactive	inactive	–	8.82 µM (active)	–	–	–
CCCCCCCC[N+](C)(CCCCCCCC)CCCCCCCC	inactive	inactive	inactive	inactive	inactive	inactive	–	–	inactive	inactive	inactive	–	–	–	–	–
C=C(C)C(=O)OCC(C)C	inactive	inactive	inactive	inactive	inactive	inactive	–	inactive	inactive	inactive	inactive	–	–	–	–	–
CC(C)CC(O)Cc1ccccc1 (stereo not drawn)	inactive	–	inactive	inactive	inactive	inactive	–	inactive	inactive	inactive	inactive	–	–	–	–	71.6 µM (active)
C=C(C)CCO	inactive	–	inactive	inactive	inactive	inactive	–	inactive	inactive	inactive	inactive	–	–	–	–	5.16 µM (active)
c1c[nH]cn1	inactive	–	inactive	inactive	inactive	inactive	–	inactive	inactive	inactive	inactive	–	–	–	–	63.8 µM (active)
CC(=O)OCC(C)OC(C)=O (stereo not drawn)	inactive	inactive	inactive	inactive	inactive	inactive	–	inactive	inactive	inactive	inactive	–	–	–	–	–
O=C(O)c1cc2ccccc2nc1C(=O)O	inactive	inactive	inactive	inactive	inactive	inactive	–	inactive	inactive	inactive	inactive	–	–	–	–	–
